A short description of this assay: caspase-3/7 inhibition in cytokine-treated INS-1E, dose response, beta-cell apoptosis inhibitor project, cell-based, caspase luminescence, dry powder (AID 488848).

The structures appear in SMILES notation. Measured potencies and affinities stand elsewhere. Activity calls are given as the source filed them.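 Rule for the calls: active = compounds lowering caspase signal with half-maximal concentration at most ten times their top tested dose; inconclusive = flat curve with 30 to 70% inhibition, or poor fit; inactive = the rest.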

As for `COc1ccc(S(=O)(=O)N(C)C[C@@H]2Oc3c(NC(=O)Nc4cccc5c4CC(C)(C)O5)cccc3C(=O)N([C@@H](C)CO)C[C@H]2C)cc1`, the compound was called inactive.
`C[C@@H]1CN([C@@H](C)CO)C(=O)c2cccc(NC(=O)Nc3ccc(F)cc3)c2O[C@H]1CN(C)S(=O)(=O)c1ccc(Cl)cc1`: the compound was classed as inactive.
In the case of `C[C@@H]1CN([C@@H](C)CO)C(=O)c2cccc(NC(=O)Nc3cccc4ccccc34)c2O[C@H]1CN(C)S(=O)(=O)c1ccc2c(c1)CCC(=O)N2`, the call was inactive.
`C[C@@H]1CN([C@@H](C)CO)C(=O)c2cccc(NC(=O)Nc3cccc4ccccc34)c2O[C@H]1CN(C)S(=O)(=O)c1ccc(Oc2ccccc2)cc1`: the outcome was inactive.
Then `C[C@@H]1CN([C@@H](C)CO)C(=O)c2cccc(NC(=O)Nc3cccc4ccccc34)c2O[C@H]1CN(C)S(=O)(=O)c1ccccc1F`, with “inactive”.
To `COc1ccc(S(=O)(=O)N(C)C[C@@H]2Oc3c(NC(=O)Nc4cccc5ccccc45)cccc3C(=O)N([C@@H](C)CO)C[C@H]2C)cc1F` belongs “inactive”.
As to `Cc1ccc(S(=O)(=O)N(C)C[C@@H]2Oc3c(NC(=O)Nc4ccc(F)cc4)cccc3C(=O)N([C@H](C)CO)C[C@H]2C)cc1`, the compound was classed as inactive.
Take `COc1ccc(S(=O)(=O)N(C)C[C@@H]2Oc3c(NC(=O)Nc4ccccc4-c4ccccc4)cccc3C(=O)N([C@@H](C)CO)C[C@H]2C)cc1`: the compound was called inactive.
Turning to `COc1ccc(S(=O)(=O)N(C)C[C@@H]2Oc3ccc(NC(=O)Nc4cccc5ccccc45)cc3C(=O)N([C@@H](C)CO)C[C@H]2C)cc1`, the result was inactive.
As to `COc1cccc(S(=O)(=O)N(C)C[C@@H]2Oc3c(NC(=O)Nc4cccc5ccccc45)cccc3C(=O)N([C@@H](C)CO)C[C@H]2C)c1`, the outcome was inactive.
On to `C[C@@H]1CN([C@@H](C)CO)C(=O)c2cccc(NC(=O)Nc3cccc4ccccc34)c2O[C@H]1CN(C)S(=O)(=O)Cc1ccc(F)cc1`, for which the call was inactive.
In the case of `COc1ccc(S(=O)(=O)N(C)C[C@@H]2Oc3c(NC(=O)Nc4cc(F)ccc4F)cccc3C(=O)N([C@@H](C)CO)C[C@H]2C)cc1`, the call was inactive.
To `COc1ccc(S(=O)(=O)N(C)C[C@@H]2Oc3c(NC(=O)Nc4ccc5occc5c4)cccc3C(=O)N([C@@H](C)CO)C[C@H]2C)cc1` belongs “inactive”; to `COc1ccc(S(=O)(=O)N(C)C[C@@H]2Oc3c(NC(=O)Nc4cc(F)cc5c4OCOC5)cccc3C(=O)N([C@@H](C)CO)C[C@H]2C)cc1`, “inactive”; to `COc1ccccc1S(=O)(=O)N(C)C[C@@H]1Oc2c(NC(=O)Nc3cccc4ccccc34)cccc2C(=O)N([C@@H](C)CO)C[C@H]1C`, “inactive”.
Turning to `C[C@@H]1CN([C@@H](C)CO)C(=O)c2cccc(NC(=O)Nc3cccc4ccccc34)c2O[C@H]1CN(C)S(=O)(=O)c1cccc(F)c1`, the compound was called inactive.
As for `COc1ccc(S(=O)(=O)N(C)C[C@@H]2Oc3c(NC(=O)NC4CCCc5ccccc54)cccc3C(=O)N([C@@H](C)CO)C[C@H]2C)cc1` (stereo not given in full), the call was inactive.
To `COc1ccc(S(=O)(=O)N(C)C[C@@H]2Oc3c(NC(=O)Nc4cccc5ccccc45)cccc3C(=O)N([C@@H](C)CO)C[C@H]2C)cc1Cl` belongs “inactive”.
Take `C[C@@H]1CN([C@@H](C)CO)C(=O)c2cccc(NC(=O)Nc3cccc4ccccc34)c2O[C@H]1CN(C)S(=O)(=O)c1ccc(F)cc1`: the call was inactive.
Turning to `COc1ccc(S(=O)(=O)N(C)C[C@@H]2Oc3c(NC(=O)Nc4cccc5c4NSN5)cccc3C(=O)N([C@@H](C)CO)C[C@H]2C)cc1`, the result was inactive.
To `COc1ccc(S(=O)(=O)N(C)C[C@@H]2Oc3c(NC(=O)Nc4ccc5c(c4)OCCO5)cccc3C(=O)N([C@@H](C)CO)C[C@H]2C)cc1` belongs “inactive”; to `C[C@@H]1CN([C@@H](C)CO)C(=O)c2cccc(NC(=O)Nc3cccc4ccccc34)c2O[C@H]1CN(C)S(=O)(=O)c1ccc(Cl)cc1`, “inactive”.
Then `COc1ccc(S(=O)(=O)N(C)C[C@@H]2Oc3c(NC(=O)Nc4cccc5ccccc45)cccc3C(=O)N([C@@H](C)CO)C[C@H]2C)c(OC)c1`, with “inactive”; and `C[C@@H]1CN([C@@H](C)CO)C(=O)c2cccc(NC(=O)Nc3cccc4ccccc34)c2O[C@H]1CN(C)S(=O)(=O)c1ccc(-c2ccccc2)cc1`, with “inactive”; and `COc1ccc(S(=O)(=O)N(C)C[C@@H]2Oc3c(NC(=O)Nc4cccc(C(F)(F)F)c4)cccc3C(=O)N([C@@H](C)CO)C[C@H]2C)cc1`, with “inactive”.

The values above are taken from PubChem BioAssay AID488848 (Broad Institute, 2010).
